Statin myotox sup = suppressors of statin myotoxicity in C2C12 myotubes, primary screen, cell-based, single point, plate reader | 330,000 compounds, 0.78% hits | rescue of ATP level, % at 7.49 µM | C2C12 myotubes + simvastatin, ATP luminescence, 48 h; scaled: DMSO 0, geranylgeraniol control 100;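 active = mean ATP rescue above about 67%, or every replicate alone reaching that limit, limit read from the data, passing the limit was not always enough; inconclusive = no clear call, values can overlap the other calls; inactive = mean under the limit and some replicate under it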;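 note: myotubes were challenged with 10 µM simvastatin during compound exposure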
GAA850 FXN act = FXN promoter activators, primary screen, cell-based, luciferase luminescence, HEK293 lucGAA850 | HEK293 lucGAA850 FXN promoter luciferase reporter, 24 h; percent of 10 µM SAHA response | activation, % at 6 µM | 360,000 compounds, 0.56% hits;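 active = activation above the average of all compounds screened plus 3 SD, cutoff fixed separately per campaign, cut at about 7.5% in these data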;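 note: 0% = DMSO wells and 100% = 10 µM SAHA wells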
Wnt act = Wnt/beta-catenin pathway activators, primary screen, cell-based, plate reader, single point. Wnt/beta-catenin reporter cell assay, activator. activation, % at 9.35 µM. 300,000 compounds, 1.2% hits. AID 743398, 2014; in the data active = activation above about 30%, passing the limit was not always enough; inconclusive = no clear call, values can overlap the other calls;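 note: 0% = neutral control wells and 100% = positive control wells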
esBAF inh = Bmi1 luciferase reporter increase in mESCs, primary screen, esBAF inhibitor project, mouse ES cells, Bmi1 luciferase knock-in, single point; 24 h; 100% = twice the neutral-well signal; reporter increase, % at 12.5 µM; 350,000 compounds, 2% hits; AID 602393, 2012; in the data active = activation above about 40%; inconclusive = no clear call, values can overlap the other calls;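 note: 0% = median of the plate's neutral control wells and 100% = double that signal; a rise in the Bmi1 reporter signal indicates esBAF inhibition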
MITF act = activators of MITF-driven TRPM1 promoter reporter, primary screen, cell-based, SK-MEL-5, luciferase, single point. SK-MEL-5 TRPM1-promoter luciferase, 24 h; % of positive control, neutral wells = 0. activation, % at 12.5 µM. 300,000 compounds, 0.75% hits. AID 588334, 2011;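 active = mean activation of at least 80% with every replicate also reaching 80%; inconclusive = mean reaches 80% but some replicate falls short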;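 note: 0% = neutral control wells and 100% = parthenolide positive control wells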
An asterisk follows results filed as active; ? = inconclusive; · = no result given. A selection: hits, their analogues and other compounds. The true share with any hit is near 3.3%.

SMILES	Statin myotox sup	GAA850 FXN act	Wnt act	esBAF inh	MITF act
C[C@@H](NC(=O)[C@@H]1[C@@H](CO)[C@@H]2Cn3c(ccc(-c4ccccc4F)c3=O)[C@H]1N2C)c1ccccc1	-7	·	·	-2	·
COc1ccc(CN(C)C[C@H]2OCCCC[C@H](C)Oc3ccc(NC(=O)Nc4c(C)noc4C)cc3C(=O)N([C@@H](C)CO)C[C@@H]2C)cc1	·	·	·	-1	·
O=C1CC(c2cccs2)Sc2nc3ccccc3n21 (configuration not stated)	·	4	·	·	6
NC(=O)c1ccsc1NC(=O)COC(=O)c1ccccc1F	3	1	0	1	17
O=C(NC1CCCCCCC1)c1cc([N+](=O)[O-])ccc1Cl	-20	-1	1	-5	·
Cc1ccc(N=Cc2nc(-c3ccco3)oc2O)cc1	13	3	37*	48*	104*
C[C@@H]1CCCCO[C@H](CN(C)Cc2ccncc2)[C@H](C)CN([C@H](C)CO)C(=O)c2cc(NC(=O)c3ccccc3)ccc2O1	-49	·	·	-1	·
CN(C)/C=C/C(=O)/C=C/c1ccc(Cl)cc1	·	4	71*	·	47
C=CCOC(=O)Cn1cnc2c(sc3nc(C)cc(C)c32)c1=O	-6	5	27	37	57
O=C(/C=C/c1ccccc1)Nc1cccnc1	-8	3	39*	31	·
Clc1ccc(-c2nnc(-c3ccccc3)o2)c(Cl)c1	-5	3	39*	-37	·
N/C(=N\OC(=O)Cc1ccccc1[N+](=O)[O-])c1cccc(Br)c1	-6	-1	37*	3	-4
C(=N\Nc1nc(-c2ccccc2)cs1)/c1cccnc1	-56	1	22	63*	75
CCOCCn1c2ccccc2c2nc3ccccc3nc21	-6	3	5	15	18
CCc1ccc(OCC(=O)O/N=C(\N)c2ccncc2)c(Br)c1	5	5	31*	95*	103*
Cc1ccc(C(=O)NC(=S)Nc2cccnc2Cl)cc1	-6	4	41*	23	145*
O=C(O)Cn1cnc2c(oc3ccccc32)c1=O	-6	2	7	3	-5
Cc1ccc(S(=O)(=O)NCC[C@@H]2CC[C@H](NS(=O)(=O)c3ccccc3Cl)[C@@H](CO)O2)cc1	8	·	·	4	·
O=C(C[C@H]1CC[C@@H](NC(=O)Cc2ccccn2)[C@H](CO)O1)NCCCN1CCOCC1	5	·	·	0	·
O=C1N=c2ccccc2=C1c1sc(Nc2cccc(O)c2)nc1O	9	0	1	51*	·
CCC1CCc2sc(C(=O)NCC3CCCO3)cc2C1 (configuration not stated)	2	3	55*	66*	76
CCOCCCn1c(SCc2nc3ccccc3s2)nc2ccccc2c1=O	·	-2	·	·	-4
C[C@@H]1CN([C@@H](C)CO)C(=O)Cc2cc(NC(=O)NC3CCCCC3)ccc2O[C@@H]1CN(C)S(=O)(=O)c1cn(C)cn1	4	·	·	7	·
CCCCCn1cnc2c(sc3nc4c(cc32)CSC(C)(C)C4)c1=O	-3	2	·	39	94*
CCCNC(=O)N1C[C@@H](C)[C@@H](OC)CN(C)C(=O)c2ccc(NC(C)=O)cc2OC[C@@H]1C	-8	·	·	-1	·
SMILES	Statin myotox sup	GAA850 FXN act	Wnt act	esBAF inh	MITF act
CC(=O)c1ccc(OCc2cc(C(=O)N3CCC(c4ccncc4)CC3)no2)cc1	-3	-1	12	1	-7
CN(C(=O)c1ccc2c(c1)CCN2S(C)(=O)=O)c1ccccc1	-6	0	0	-1	-3
Cc1ccc(NC(=O)CC2C(=O)NCCN2C(=O)c2ccc(F)cc2)cc1 (configuration not stated)	·	0	0	·	4
Cc1ccc(NC(=O)c2ccc(Nc3ccccc3F)nc2)cc1	·	3	38*	·	41
CCCC(=O)Nc1nc2ccc(OC)cc2s1	-12	2	?	58*	51
Cc1ccc(NC(=O)c2ccc(C(C)(C)C)cc2)cc1[N+](=O)[O-]	·	4	·	·	121*
C[C@@H]1CN([C@@H](C)CO)C(=O)c2cc(C#C[C@@H](C)O)cnc2O[C@@H]1CN(C)C(=O)Cc1ccncc1	-2	·	·	-1	·
CN(C)c1ccc(C(=O)OCC(=O)c2ccc[nH]2)cc1	0	3	9	72*	137*
O=C(Nc1ccccc1)Nc1ccccc1Br	·	6	8	·	49
O=C(Nc1ccc(Cl)cc1Cl)c1ccc(-c2ccccc2)cc1	·	1	7	·	10
O=C(OCC(=O)N1CCOCC1)c1ccc2ccccc2c1O	8	3	42*	?	50
Nc1ccccc1C(=O)N1O[C@@H]2C=C[C@H]1C2	2	0	-2	6	4
COCc1cc(C)nc(N2CCN(Cc3ccccc3)CC2)c1C#N	106*	-2	0	-6	4
CCOC(=O)C(Cc1c[nH]c2ccccc12)NC(=O)c1ccccc1Br (configuration not stated)	27	2	13	74*	·
CC(C)CCCN1C(N(C)C)=NC[C@@H]1C	-2	1	-3	4	1
CCC(=O)N[C@@H]1C=C[C@@H](CC(=O)NCCN2CCCCC2)O[C@H]1CO	3	·	·	-1	·
COc1ccc(CCc2ccc3cc(OC)ccc3n2)cc1	1	4	15	7	-1
Cc1cc(=O)[nH]c(SCC(=O)NC2CCCCC2)n1	28	2	-3	-3	4
Cc1ccc(NC(=O)c2cccc(Cl)c2)nc1	2	3	·	28	33
Cc1ccc(NC(=O)c2ccccc2)s1	-2	1	·	-22	38
COc1ccc(Cl)cc1C(=O)n1nc(C)cc1C	107*	3	·	4	12
Cc1nc2ccc(NC(=O)N(C(C)C)C(C)C)cc2s1	4	0	·	44*	·
C[C@H](CO)N1C[C@H](C)[C@H](CN(C)C(=O)Nc2ccc3c(c2)OCO3)OCCCC[C@H](C)Oc2ccc(NS(=O)(=O)c3ccc(F)cc3)cc2C1=O	81*	·	·	13	·
O=C1N(Cc2ccccc2F)c2ccccc2C12OCCCO2	120*	0	-5	-5	-2
Cc1cc(/C=N/NC(=O)c2ccoc2C)cc(C)c1O	-9	5	0	69*	·
C[C@H](CO)N1C[C@H](C)[C@H](CN(C)C(=O)c2cccc(F)c2)Oc2cc(C#CC3CCCC3)ccc2S1(=O)=O	22	·	·	·	·
CN(C(=O)c1cc2c(=O)n3ccccc3nc2n1C)C1CCCCC1	-3	5	37*	11	69
CC(C)COC(=S)Nc1ccccc1	-15	1	·	59*	50
COc1cccc(Nc2nc(-c3sc(C)nc3C)cs2)c1	-15	6	0	71*	·
